Bioassay records from PubChem.
IDE cell inh: cellular human IDE inhibition | HEK cells, FAbetaB cleavage, fluorescence polarization | inhibition, % at 5.59 µM | 0.41% of 320,000 active;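 active means percent inhibition above the average of all tested compounds plus 3 SD, set per screening campaign, cut at about 16% in these data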;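 further: IDE supplied by intact live HEK cells; FP after avidin binding of uncleaved biotin substrate so inhibition keeps polarization high; 0% = DMSO wells and 100% = 60 µM reference IDE inhibitor Ii1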
IDE act: boosts human insulin-degrading enzyme activity in HEK cells; FAbeta-B cleavage, fluorescence polarization; 0% vehicle, 100% cell-free pure enzyme wells; activation, % at 5.96 µM; 0.073% of 340,000 active; AID 493087;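 active means activation above the mean of all tested compounds plus 3 SD, set per screening campaign, cut at about 17% in these data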
CaV13 FRET inh: Primary screen for inhibitors of IQ motif and Ca2+-dependent inactivation inhibitor domain binding in CACNA1D, Förster resonance energy transfer in living cells, …; HEK cells, CFP/YFP FRET ICDI-IQ, plate reader, 10 min; percent FRET-ratio fall versus neutral wells; inhibition, % at 12.3 µM; 0.098% of 340,000 active;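 active means mean replicate inhibition of at least 30% and at least 1% of replicates passing that level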;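 further: 0% = median of the neutral control wells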
PolyA inh: blocks polyadenylation in yeast reporter cells; S. cerevisiae SKY197-pL101 polyadenylation reporter, beta-gal luminescence; efflux-impaired pdr1/pdr3 knockout yeast; score 100 = 6 SD above DMSO; activity score, % at 12 µM; 0.02% of 300,000 active; AID 1875;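 active means lowest replicate activity score at least 50, where 100 means six control SD above control mean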;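 further: yeast exposed to compound for 9 h at 30 °C; higher score means more reporter readthrough which indicates perturbed polyadenylation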
ALR H2O2 inh: human ALR oxidase inhibition via reduced H2O2; purified ALR, DTT oxidation, H2O2 HRP-luminol luminescence; 3.8% of 290,000 active; inhibition, % (test concentration not listed); P55789; AID 485317;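 active means mean replicate inhibition above about 79%, with every replicate also reaching it, limit read from the data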
PfM18AAP inh-1: PfM18AAP enzyme inhibition. recombinant PfM18AAP, H-Glu-NHMec fluorogenic cleavage. inhibition, % at 7.35 µM. 1.2% of 290,000 active. AID 1822;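 active means inhibition above the campaign mean inhibition over all tested compounds plus 3 SD, cut at about 28% in these data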;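 further: 0% = plate median of test compound wells and 100% = 2 mM ZnCl2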
PfM18AAP inh-2: PfM18AAP inhibition, confirmation. recombinant PfM18AAP, H-Glu-NHMec fluorogenic cleavage. shares compounds with PfM18AAP inh-1. 28% of 2,400 active. inhibition, % at 7.35 µM;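 active means mean inhibition over replicate wells above the hit cutoff set for the earlier primary screen, cut at about 29% in these data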;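 further: 0% = median of test compound wells and 100% = 2 mM ZnCl2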
CTSL1 counter: Cathepsin L (human) inhibition, confirmation. shares compounds with PfM18AAP inh-1. purified cathepsin L1, Z-Leu-Arg-MCA fluorescence. inhibition, % at 5.96 µM. 2,400 tested, under 10 active. AID 2178;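 active means average inhibition across replicates above the hit cutoff set in the earlier primary screen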;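 further: 0% = median of test compound wells and 100% = Z-Phe-Ala-diazomethylketone 1 µM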
The depositor's hits bear a star; . = not tested or not shown. Sampled rows, rich in hits. Any-hit rate of the full collection: about 4.1%.

SMILES | IDE cell inh | IDE act | CaV13 FRET inh | PolyA inh | ALR H2O2 inh | PfM18AAP inh-1 | PfM18AAP inh-2 | CTSL1 counter
COC(=O)Oc1ccc(/C=C/C(=O)OC(C)C)cc1OC(=O)OC | 2 | 6 | -6 | -4 | 95* | 72* | 43* | -6
CC1CC(C)CN(CCCNC(=O)Cc2c(C(=O)O)[nH]c3ccccc23)C1 (stereo not drawn) | 9 | 3 | -5 | 10 | -5 | -10 | . | .
CCN(CC)S(=O)(=O)c1ccc(C(=O)Nn2cnnc2)cc1 | -9 | -3 | -4 | -2 | -20 | 81* | 75* | 7
O=C(O)CSc1ncn[nH]1 | 3 | 4 | -6 | 29 | -2 | 86* | 98* | -1
C[C@H](NC(N)=O)C(=O)N1CCN(S(=O)(=O)c2ccc3ccccc3c2)CC1 | 1 | -2 | -2 | -1 | 0 | -5 | . | .
O=C(CN(Cc1ccco1)Cc1ccco1)Nc1cc(S(=O)(=O)N2CCCCC2)ccc1Cl | -3 | 3 | -2 | . | . | . | . | .
O=C(NCCN1CCOCC1)NC1(C(F)(F)F)Oc2ccc(Cl)cc2O1 (stereo not drawn) | -5 | 6 | -6 | 1 | 99* | 87* | 89* | -4
CC(C)(C)OC(=O)N1CCC[C@H]1C(=O)OCC(=O)Nc1cc(S(C)(=O)=O)ccc1Cl | -3 | 6 | -2 | . | . | . | . | .
Cc1ccc(N2C(=O)c3ccccc3C2C(=O)c2ccc(C)c(C)c2O)cc1 (stereo not drawn) | 1 | 2 | -4 | -9 | -11 | 42* | -18 | 1
CC(NC(=O)CCc1nnc(CCCc2ccccc2)o1)c1ccccc1 (stereo not drawn) | 3 | -1 | -7 | -12 | -4 | -1 | . | .
Cc1ccc(NC(=S)Nn2cnnc2)cc1 | 0 | 2 | 10 | -6 | 7 | 77* | 67* | 0
S=c1[nH]nc(Cn2nnc3ccccc32)n1-c1ccccc1 | -8 | -3 | -6 | -2 | 54 | 42* | 0 | 0
O=C(NCc1ccco1)c1cccc(Nc2nc3ccc(Br)cc3[nH]2)c1 | -4 | 2 | -10 | 13 | 28 | 2 | . | .
O=C(Nn1cnnc1)c1cc([N+](=O)[O-])cc([N+](=O)[O-])c1 | 0 | 3 | -7 | -5 | -81 | 45* | 49* | -3
O=C1C2CCCCN2C(=O)N1CCCN1CCN(c2ccc(F)cc2)CC1 (stereo not drawn) | -2 | 2 | -2 | -23 | 70 | -7 | . | .
COC(=O)c1cnc(NC(=O)C2(C)CCCN(C(C)=O)C2)s1 (stereo not drawn) | . | . | -8 | . | . | . | . | .
O=C(C1CC(=O)N(c2ccc3c(c2)OCCO3)C1)N1CCN(c2ccccc2O)CC1 (stereo not drawn) | -1 | 7 | . | -3 | 84* | 34* | 5 | 1
CCN(CC)c1ccc(N=C2C(=O)Nc3ccccc32)cc1 | -9 | 5 | -15 | -4 | 94* | 63* | -24 | -1
COCCNC(=S)NNc1ccccc1[N+](=O)[O-] | 0 | 6 | -6 | -2 | 11 | 61* | 61* | 3
CCN(CC)CCN(C(=O)c1ccc2ncsc2c1)c1nc2cc3c(cc2s1)OCO3 | -1 | 2 | . | -10 | 23 | 47* | -5 | 6
Cc1cc(C)c(S(=O)(=O)Nc2ncn[nH]2)cc1C | 0 | 1 | -3 | 18 | 18 | 42* | 11 | -2
COc1ccc(-c2ccc3c(n2)CCCN3S(=O)(=O)c2ccccc2)cc1 | . | . | -5 | . | . | . | . | .
COc1cccc(NC(=S)NC(=O)/C=C/c2ccco2)c1 | -1 | -5 | -20 | -39 | 1 | 6 | . | .
COc1ccc(NC(=S)Nn2cnnc2)c(OC)c1 | . | 0 | -9 | . | 0 | 72* | 80* | -3
Cc1c(C(=O)NCCC2=CCCCC2)cccc1[N+](=O)[O-] | -2 | -1 | . | -6 | 0 | 2 | . | .
SMILES | IDE cell inh | IDE act | CaV13 FRET inh | PolyA inh | ALR H2O2 inh | PfM18AAP inh-1 | PfM18AAP inh-2 | CTSL1 counter
CCOC(=O)C(C)On1c(-c2ccc(Cl)cc2)nc2ccc([N+](=O)[O-])cc21 (stereo not drawn) | 2 | -6 | -5 | 1 | -2 | -13 | . | .
CCN(CC(=O)Nc1ccc2c(c1)OCCO2)c1nc(-c2cccnc2)nc2ccccc12 | 2 | 1 | -6 | -20 | -7 | 0 | . | .
O=C(NN1C(=O)/C(=C\c2cccnc2)SC1=S)c1ccco1 | 11 | 2 | 3 | 8 | -5 | 19 | . | .
CC(=O)N1CCN(c2nnc(-c3ccc(C)cc3)c3ccccc23)CC1 | 2 | 4 | -21 | -4 | -3 | 0 | . | .
COCC(C)NC(=O)NC1(C(F)(F)F)Oc2ccc(Cl)cc2O1 (stereo not drawn) | 6 | 1 | -5 | -4 | -5 | 79* | 66* | 3
CC1(C)CC(CC(=O)NNc2nc(-c3ccccc3)cs2)C(=O)O1 (stereo not drawn) | 13 | -3 | -4 | 19 | . | 34* | -1 | -7
N#CC/C(N)=N/Nc1nc2ccccc2nc1Cc1ccccc1 | -3 | 7 | -9 | -3 | 25 | 36* | 9 | -4
O=[N+]([O-])c1cc2c(cc1/C=N/n1cnnc1)OCO2 | 3 | 3 | -1 | -6 | -42 | 39* | -22 | -3
Cc1c(Br)cccc1NC(=O)C1(C)CCN1C(C)C (stereo not drawn) | . | . | -5 | . | . | . | . | .
COc1ccc(N2CCN(C(=O)c3ccc(C)c(Cl)c3)CC2)cc1 | 5 | 0 | -5 | 27 | 13 | 1 | . | .
O=C(CNc1ccc(Oc2ccccc2)cc1)N1CCOCC1 | 11 | -4 | -2 | 7 | -9 | 42* | -37 | -3
CC1CCC2(CC1)NC(=S)N(c1ccccc1)N2 (stereo not drawn) | 6 | -3 | -5 | 0 | 93* | 45* | -24 | 2
O=C(CN1C(=O)C2C3C=CC(C3)C2C1=O)OCC(=O)c1ccc([N+](=O)[O-])cc1 (stereo not drawn) | 10 | -3 | -3 | -7 | . | 42* | -19 | 0
COCCNC(=O)c1ccc2c(c1)S(=O)(=O)c1ccccc1C2=O | -7 | 5 | -11 | 1 | . | . | . | .
COc1ccc(-c2cc(-c3ccccc3)nc(NN)n2)cc1OC | 7 | -3 | -4 | 6 | 33 | 34* | 5 | 3
N#C/C(=C\c1ccc(O)c(O)c1)S(=O)(=O)c1ccccc1 | 0 | -15 | -4 | -5 | 99* | 51* | 24 | 5
CCC(=O)N1CCCC1(C)C(=O)Nc1ccc2scnc2c1 (stereo not drawn) | . | . | -6 | . | . | . | . | .
